Here are results for 40 sequences from the supplement of paper PMC10338343.

± gives the standard deviation.

The subject of the test is EfPiwi piRISC loaded with piRNA #1 (26 nt). The test can be described thus: pre-steady-state target cleavage rate (min^-1); auxiliary factor: 500 nM Ephydatia muelleri Gtsf1; guide: piRNA #1 5'p-UGAGGUAGUAGGUUGUAUAGUAUCCA; MIWI and MILI are mouse PIWI proteins and EfPiwi is from a freshwater sponge; tags in brackets are library labels; higher = faster piRNA-guided slicing of the target. The procedure, abridged:
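Active affinity-purified piRISC carrying one synthetic guide (1 nM) was mixed with a transcribed, DNA-blocked target RNA library […] in HEPES–potassium acetate buffer at 33 °C for 0–8 or 0–960 min, with or without 500 nM GTSF1 partner protein. Uncleaved targets were then sequenced and normalised to depth and to weakly complementary targets. Three trials were pooled, and k3 was capped at 0.0001 min^-1. A burst-and-steady-state fit was applied to obtain the pre-steady-state cleavage rate.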
With GGAGACCAUACUAUACAACCAACUACCUGA, the “pre-steady-state target cleavage rate” value turned out to be 0.00258 ± 0.0022.
Turning to GGAGACGAUACUAUACAACGUUCUACCUCA, the “pre-steady-state target cleavage rate” value was 0.00329 ± 0.0013.
Next, GGAGAGGAUACUAUACAACCAACAACCUCA: 0.00224 ± 0.0022.
On to GGAGACCUAUGAUAUGAUCCUAGUACCUCA, for which the “pre-steady-state target cleavage rate” value was less than 0.0001.
As to GGAGACCUAACUAUACACCUACUACCUCA, the “pre-steady-state target cleavage rate” value came out at 0.00586 ± 0.0042.
Take GGAGAGGAUACUAUACAAACUACUACCUCA: the “pre-steady-state target cleavage rate” value was 0.00673 ± 0.0029.
GGAGAGGAUACUAUACAACCUACUUCCUGA: the “pre-steady-state target cleavage rate” value turned out to be 0.00331 ± 0.0022.
Consider GGAGACGAUACUAUACAACCUACUACUCUCA, for which the “pre-steady-state target cleavage rate” value is 0.00563 ± 0.0022.
For GGAGACGAUACUAUACAACAUACUACCUCA, the “pre-steady-state target cleavage rate” value was 0.00522 ± 0.0024.
Turning to GGAGACCUAUCUAUACAACCUAGUACGUCA, the “pre-steady-state target cleavage rate” value was 0.00316 ± 0.0024.
With GGAGUGGAUACUAUACAACCUAGCUACCUCA, the “pre-steady-state target cleavage rate” value was found to be 0.003 ± 0.0015.
As for GGAGAGGAUACUAUACAUCCUACUAGCUCA, the “pre-steady-state target cleavage rate” value was determined as 0.00277 ± 0.0019.
On to GGAGAGGAUACUAUACAACCUACAACCUGA, for which the “pre-steady-state target cleavage rate” value worked out at 0.00332 ± 0.0014.
As for GGAGACCUAACUAUAACAACCUACUACCUCA, the “pre-steady-state target cleavage rate” value came out at 0.00912 ± 0.005.
For GGAGAGGAAACUAUACAACCUAGUACCUCA the value was 0.00323 ± 0.0013; for GGAGACGAUACUAUACAAACUACUACCUCA, 0.00656 ± 0.0025.
Consider GGAGACGAUACUAUACUACGUACUACCUCA, for which the “pre-steady-state target cleavage rate” value was found to be 0.00413 ± 0.0027.
Consider GGAGAGGAUACUAUACAACCUAGAUCCUCA, for which the “pre-steady-state target cleavage rate” value is 0.00241 ± 0.0021.
GGAGAGGAAACUAUACAACGUACUACCUCA: the “pre-steady-state target cleavage rate” value worked out at 0.00339 ± 0.0016.
As for GGAGAGGAUACUAUACAACCUUCUUCCUCA, the “pre-steady-state target cleavage rate” value worked out at 0.00382 ± 0.0025.
For GGAGACGAUACUAUACAACCCUACUACCUCA the value was 0.00604 ± 0.0029; for GGAGACGAUACUAUACAACCUUGUACCUCA, 0.00308 ± 0.002.
For the sequence GGAGACCUAUGAAUACAACCUACAUGCUCA, the “pre-steady-state target cleavage rate” value is less than 0.0001.
For GGAGACCUAACUAUACAACCAACUACCUCA, the “pre-steady-state target cleavage rate” value was determined as 0.00331 ± 0.0023.
For GGAGAGGAUACUAUAACAACCUACUACCUCA the value was 0.0661 ± 0.025; for GGAGACGAUACUAUCACAACCUACUACCUCA, 0.0153 ± 0.0062; for GGAGACGAUUCUAUACAAGCUACUACCUCA, 0.00369 ± 0.003.
For GGAGACGAUACUAUACAAUCCUACUACCUCA the value was 0.0069 ± 0.004.
Consider GGAGAGGAUACAAUACAACCUUCUACCUCA, for which the “pre-steady-state target cleavage rate” value was 0.00307 ± 0.0023.
As for GGAGACCUAUGAUAUCAACCUACAUGCUCA, the “pre-steady-state target cleavage rate” value was less than 0.0001.
For GGAGUCGAUUCUAUACAACCUACUACCUCA the value was 0.00723 ± 0.0043; for GGAGACGAUACUAUACAACCUAGUACCUGA, 0.00389 ± 0.001; for GGAGACCUAUGAUAUGUACCUUCUACCUGA, less than 0.0001.
Turning to GGAGAGGAUACUAUACAACCUUCUACCUGA, the “pre-steady-state target cleavage rate” value was determined as 0.00393 ± 0.0023.
Consider GGAGACGAUACUAUACAACCUACAACGUCA, for which the “pre-steady-state target cleavage rate” value is 0.00349 ± 0.0012.
With GGAGACCAUACUAUACAACCUACUUGGUCA, the “pre-steady-state target cleavage rate” value was 0.00392 ± 0.0029.
Consider GGAGACCUAACUAUACAACCUUCUACCUGA, for which the “pre-steady-state target cleavage rate” value stood at 0.00465 ± 0.0036.
For GGAGACCAUACUAUCAACCUACUACCUCA the value was 0.0101 ± 0.005; for GGAGAGGAUAGUAUACAUCCUACUACCUCA, 0.00316 ± 0.0022.
On to GGAGACCAUUCUAUACUACCUACUACCUCA, for which the “pre-steady-state target cleavage rate” value came to 0.00741 ± 0.0044.
